Reference: PubChem BioAssay AID588651 (The Scripps Research Institute Molecular Screening Center, 2011)
Active and inactive are the calls of the source. No stated cut-off is given here; in the data, active means inhibition above about 65%; inactive means the rest.

System: Fam108b
Assay: Fam108b inhibitors and proteome off-target selectivity – biochemical, gel-based ABPP, recombinant soluble Fam108b, HTS hits, complex proteome, late-stage follow-up (AID 588651);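 further: Fam108b spiked into mouse brain membrane proteome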
Details: FP-rhodamine labeling in proteome, at 20 µM, stronger effect = higher value

inhibition, inactive:
O=c1ccc2cc3c([nH]c4ccc(Br)cc43)oc-2c1O 10%, O=C(O)c1ccc(S(=O)(=O)/N=C2\C=C(Nc3ccccc3F)C(=O)c3ccccc32)cc1 0%, O=C1NC(=S)/C(=C\c2ccc(-c3ccccc3Cl)o2)S1 0%, Fc1ccc2nc(Nc3nc4cc5c(cc4s3)OCO5)sc2c1 0%, Cc1cc(Nc2ccc(Cl)cc2)nc(NCc2ccccc2)n1 0%, COc1ccc(C=NNC(=O)c2ccc(O)cc2)cc1CN1CCCc2ccccc21 40%, COc1ccc(/C=C2\SC(=S)N(CC(=O)OCC(=O)Nc3cc(Cl)cc(Cl)c3)C2=O)cc1 0%, Nc1cc(C(=O)O)c(N)c2c1C(=O)c1ccccc1C2=O 0%, COc1ccc(NC(=S)Nc2ccc3nsnc3c2)cc1 0%, CC1(C)CC(=O)C2=C(C1)c1c(ccc3ccccc13)NC2c1cc([N+](=O)[O-])cc([N+](=O)[O-])c1O (centres undefined) 50%, COc1cc2c(cc1NC(=S)Nc1cccc(C(F)(F)F)c1)oc1ccccc12 20%, O=[N+]([O-])c1ccc(NN=Cc2ccccc2O)cc1 0%, Brc1csc(C=NNc2nc3ccccc3s2)c1 0%, O=C1C(Cl)=C(Nc2ccc3cn[nH]c3c2)C(=O)c2ccccc21 0%, Cc1[nH]c2c(C)cccc2c1CCNC(=O)c1ccc2c(c1[N+](=O)[O-])C(=O)c1ccccc1C2=O 40%, COc1ccc(/C=C/C(=O)OCC(=O)Nc2cccc(Oc3ccccc3)c2)c(OC)c1 30%, CCN(CC)c1ccc(C2Nc3cccc4cccc(c34)N2)c(O)c1 10%

inhibition, active:
Oc1oc(-c2ccccc2Br)nc1C=Nc1ccccn1 90%, CC(C)(C)c1nc2scc(-c3cccs3)c2c(=O)o1 80%
